# Measurements: PubChem BioAssay
# Activity calls are given as the source filed them.
# Columns and labels:
# [1] = binders of probe aFSTL3 on microarray, primary screen, stem cell growth factor project, biochemical, small-molecule microarray, fluorescence 635/667 (AID 1064); conditions: higher = more signal;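 further: measures binding of the biotinylated anti-FSTL3 antibody to printed compounds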
# [2] = binders from COS7 lysate, DM2A8 probe, primary screen, torsin A project, cell lysate, small-molecule microarray, fluorescence 635/667 (AID 1065); conditions: higher = more signal, COS7 lysate expressing mutant human TOR1A
# [3] = binders of probe aFGF2 on microarray, primary screen, stem cell growth factor project, biochemical, small-molecule microarray, fluorescence 635/667 (AID 1067); conditions: higher = more signal;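 further: measures binding of biotinylated aFGF2 protein to printed compounds on slides; z-score merges feature fluorescence and signal-to-noise across triplicate slides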
# [4] = binders of probe aFGF10 on microarray, primary screen, stem cell growth factor project, biochemical, small-molecule microarray, fluorescence 635/667 (AID 1071); conditions: higher = more signal;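 further: score merges 667 nm spot intensity and signal to noise from triplicate slides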
# [5] = biological target: Neurogenic locus notch homolog protein 2 (Homo sapiens) (UniProt Q04721); assay: Notch2 binders on small-molecule microarrays, primary screen, biochemical, small-molecule microarray, 635 nm fluorescence, stem cell growth factors (AID 1073); conditions: Notch2 binding, higher = more signal
# [6] = biological target: Pro-neuregulin-1, membrane-bound isoform (Homo sapiens) (UniProt Q02297); assay: NRG1 binders on small-molecule microarrays, primary screen, psychiatric disease protein project, biochemical, small-molecule microarray, fluorescence 635/667 (AID 1075); conditions: NRG1 binding, 635 nm fluorescence, higher = more signal;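 further: score combines 667 nm spot fluorescence with signal to noise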
# [7] = system: Neuregulin-1 EGF-like domain; assay: binders of neuregulin-1 EGF-like domain, primary screen, biochemical, small-molecule microarray, 635 nm fluorescence (AID 1081); conditions: small-molecule microarray binding, higher = more signal;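 further: binding of the protein to compounds printed on small-molecule microarray slides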
# [8] = FRG1 promoter luciferase signal modulators, primary screen, FRG1 inhibition for FSHD, cell-based, C2C12 myotubes, firefly/Renilla luciferase, luminescence (AID 1084); conditions: higher = more signal, called active from +8 up or from −8 down
# [9] = binders of probe aFST on microarray, primary screen, stem cell growth factor project, biochemical, small-molecule microarray, fluorescence 635/667 (AID 1086); conditions: higher = more signal;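 further: score merges 667 nm fluorescence with signal-to-noise of each printed compound spot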
# [10] = binders of probe aHhip on microarray, primary screen, stem cell growth factor project, biochemical, small-molecule microarray, fluorescence 635/667 (AID 1087); conditions: higher = more signal;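 further: score merges spot fluorescence at 667nm with spot signal to noise ratio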
# [11] = system: PRMT1 (protein arginine N-methyltransferase 1); assay: PRMT1 binders on small-molecule microarrays, primary screen, biochemical, small-molecule microarray, 635 nm fluorescence (AID 1088); conditions: small-molecule microarray binding, higher = more signal;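 further: binding of Prmt1 protein to compounds spotted on small-molecule microarray slides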
# [12] = yeast growth modulation, basal conditions, primary screen, YJM789 clinical isolate, OD600, 24 h (AID 1089);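 further: growth of clinical yeast isolate S. cerevisiae YJM 789 seeded 1000 cells per well; test concentration not given here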; conditions: S. cerevisiae YJM789 growth, higher = more signal, called active from +8 up or from −8 down
# [13] = fission yeast growth modulation, primary screen, strain 972, OD600, 24 h, no modulator (AID 1090);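 further: basal condition with compound alone and no growth modifier present; test concentration not given here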; conditions: S. pombe 972 growth, higher = more signal, called active from +8 up or from −8 down
# [14] = S. cerevisiae growth modulation with rapamycin, primary screen, strain BY4716, OD600, 96 h (AID 1091); conditions: higher = more signal, called active from +8 up or from −8 down; further: test concentration not given here
# [15] = biological target: Torsin-1A-interacting protein 2 (Homo sapiens) (UniProt Q8NFQ8); assay: LULL1 binders on small-molecule microarray, primary screen, cell lysate, human LULL1 lysate, 635/667 nm fluorescence (AID 1092); conditions: hLULL1 lysate binding, 635 nm fluorescence, higher = more signal;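 further: probe is lysate of COS7 cells overexpressing human LULL1; score merges per-feature 667 nm fluorescence with signal-to-noise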
# [16] = E. coli growth modulation, two-sided OD650, primary screen, E. coli filamentation project, strain DRC41, 24 h (AID 1093); conditions: OD650, 24 h, higher = more signal, called active from +8 up or from −8 down;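 further: MC1000 strain lacking acrAB efflux and sulA so SOS filamentation is blocked; test concentration not given here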
# [17] = small-molecule microarray binders of probe aLefty2, primary screen, biochemical, biotinylated probe, 635/667 nm fluorescence (AID 1094); conditions: higher = more signal;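 further: score merges spot fluorescence near 667 nm with spot signal-to-noise ratio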
# [18] = system: Noggin (protein binding on small-molecule microarray); assay: Noggin binders on small-molecule microarray, primary screen, biochemical, 635/667 nm fluorescence (AID 1095); conditions: 635 nm fluorescence, higher = more signal;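 further: score merges 667 nm feature fluorescence with signal to noise over triplicate slides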
# [19] = biological target: Neurogenic locus notch homolog protein 3 (Homo sapiens) (UniProt Q9UM47); assay: NOTCH3 binders on small-molecule microarray, primary screen, biochemical, 635/667 nm fluorescence (AID 1096); conditions: NOTCH3 binding, 635 nm fluorescence, higher = more signal
# [20] = small-molecule microarray binders of probe aEGFR, primary screen, biochemical, biotinylated probe, 635/667 nm fluorescence (AID 1097); conditions: higher = more signal;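 further: probe is a biotinylated anti-EGFR antibody binding compounds printed on slides; score combines fluorescence near 667 nm and signal to noise of each spot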
# Chain of Pro-neuregulin-1, membrane-bound isoform (Homo sapiens) (Q02297 whole entry, looked up, the tested form may be a part, canonical isoform): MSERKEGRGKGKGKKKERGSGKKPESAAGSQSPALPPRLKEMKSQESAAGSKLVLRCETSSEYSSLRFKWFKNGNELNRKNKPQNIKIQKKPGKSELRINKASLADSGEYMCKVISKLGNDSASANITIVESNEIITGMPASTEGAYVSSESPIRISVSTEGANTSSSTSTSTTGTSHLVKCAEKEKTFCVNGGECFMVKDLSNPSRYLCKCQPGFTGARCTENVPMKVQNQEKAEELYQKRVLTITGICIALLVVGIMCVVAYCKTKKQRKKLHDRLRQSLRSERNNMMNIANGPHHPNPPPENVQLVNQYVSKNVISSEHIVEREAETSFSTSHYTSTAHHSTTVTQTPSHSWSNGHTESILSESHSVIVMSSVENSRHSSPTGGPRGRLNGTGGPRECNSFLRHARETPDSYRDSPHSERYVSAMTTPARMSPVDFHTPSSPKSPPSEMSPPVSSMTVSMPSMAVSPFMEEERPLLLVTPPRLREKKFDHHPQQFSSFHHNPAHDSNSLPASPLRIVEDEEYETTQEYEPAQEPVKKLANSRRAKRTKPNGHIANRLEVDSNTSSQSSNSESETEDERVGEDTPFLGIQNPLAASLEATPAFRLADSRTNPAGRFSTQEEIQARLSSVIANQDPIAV
# Chain of Torsin-1A-interacting protein 2 (Homo sapiens) (Q8NFQ8 whole entry, looked up): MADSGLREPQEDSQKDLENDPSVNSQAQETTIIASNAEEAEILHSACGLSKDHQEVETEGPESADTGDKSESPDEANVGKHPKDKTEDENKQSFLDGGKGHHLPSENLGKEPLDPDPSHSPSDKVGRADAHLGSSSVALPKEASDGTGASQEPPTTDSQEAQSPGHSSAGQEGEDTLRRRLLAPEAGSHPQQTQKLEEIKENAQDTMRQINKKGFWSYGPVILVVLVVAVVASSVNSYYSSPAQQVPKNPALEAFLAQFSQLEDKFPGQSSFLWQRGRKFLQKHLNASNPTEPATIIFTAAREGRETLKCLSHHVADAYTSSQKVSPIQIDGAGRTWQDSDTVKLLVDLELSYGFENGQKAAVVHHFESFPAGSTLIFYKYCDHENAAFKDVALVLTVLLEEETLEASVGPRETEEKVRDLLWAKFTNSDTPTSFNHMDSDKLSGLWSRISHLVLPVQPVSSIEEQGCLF
# Chain of Neurogenic locus notch homolog protein 2 (Homo sapiens) (Q04721 whole entry, looked up, canonical isoform): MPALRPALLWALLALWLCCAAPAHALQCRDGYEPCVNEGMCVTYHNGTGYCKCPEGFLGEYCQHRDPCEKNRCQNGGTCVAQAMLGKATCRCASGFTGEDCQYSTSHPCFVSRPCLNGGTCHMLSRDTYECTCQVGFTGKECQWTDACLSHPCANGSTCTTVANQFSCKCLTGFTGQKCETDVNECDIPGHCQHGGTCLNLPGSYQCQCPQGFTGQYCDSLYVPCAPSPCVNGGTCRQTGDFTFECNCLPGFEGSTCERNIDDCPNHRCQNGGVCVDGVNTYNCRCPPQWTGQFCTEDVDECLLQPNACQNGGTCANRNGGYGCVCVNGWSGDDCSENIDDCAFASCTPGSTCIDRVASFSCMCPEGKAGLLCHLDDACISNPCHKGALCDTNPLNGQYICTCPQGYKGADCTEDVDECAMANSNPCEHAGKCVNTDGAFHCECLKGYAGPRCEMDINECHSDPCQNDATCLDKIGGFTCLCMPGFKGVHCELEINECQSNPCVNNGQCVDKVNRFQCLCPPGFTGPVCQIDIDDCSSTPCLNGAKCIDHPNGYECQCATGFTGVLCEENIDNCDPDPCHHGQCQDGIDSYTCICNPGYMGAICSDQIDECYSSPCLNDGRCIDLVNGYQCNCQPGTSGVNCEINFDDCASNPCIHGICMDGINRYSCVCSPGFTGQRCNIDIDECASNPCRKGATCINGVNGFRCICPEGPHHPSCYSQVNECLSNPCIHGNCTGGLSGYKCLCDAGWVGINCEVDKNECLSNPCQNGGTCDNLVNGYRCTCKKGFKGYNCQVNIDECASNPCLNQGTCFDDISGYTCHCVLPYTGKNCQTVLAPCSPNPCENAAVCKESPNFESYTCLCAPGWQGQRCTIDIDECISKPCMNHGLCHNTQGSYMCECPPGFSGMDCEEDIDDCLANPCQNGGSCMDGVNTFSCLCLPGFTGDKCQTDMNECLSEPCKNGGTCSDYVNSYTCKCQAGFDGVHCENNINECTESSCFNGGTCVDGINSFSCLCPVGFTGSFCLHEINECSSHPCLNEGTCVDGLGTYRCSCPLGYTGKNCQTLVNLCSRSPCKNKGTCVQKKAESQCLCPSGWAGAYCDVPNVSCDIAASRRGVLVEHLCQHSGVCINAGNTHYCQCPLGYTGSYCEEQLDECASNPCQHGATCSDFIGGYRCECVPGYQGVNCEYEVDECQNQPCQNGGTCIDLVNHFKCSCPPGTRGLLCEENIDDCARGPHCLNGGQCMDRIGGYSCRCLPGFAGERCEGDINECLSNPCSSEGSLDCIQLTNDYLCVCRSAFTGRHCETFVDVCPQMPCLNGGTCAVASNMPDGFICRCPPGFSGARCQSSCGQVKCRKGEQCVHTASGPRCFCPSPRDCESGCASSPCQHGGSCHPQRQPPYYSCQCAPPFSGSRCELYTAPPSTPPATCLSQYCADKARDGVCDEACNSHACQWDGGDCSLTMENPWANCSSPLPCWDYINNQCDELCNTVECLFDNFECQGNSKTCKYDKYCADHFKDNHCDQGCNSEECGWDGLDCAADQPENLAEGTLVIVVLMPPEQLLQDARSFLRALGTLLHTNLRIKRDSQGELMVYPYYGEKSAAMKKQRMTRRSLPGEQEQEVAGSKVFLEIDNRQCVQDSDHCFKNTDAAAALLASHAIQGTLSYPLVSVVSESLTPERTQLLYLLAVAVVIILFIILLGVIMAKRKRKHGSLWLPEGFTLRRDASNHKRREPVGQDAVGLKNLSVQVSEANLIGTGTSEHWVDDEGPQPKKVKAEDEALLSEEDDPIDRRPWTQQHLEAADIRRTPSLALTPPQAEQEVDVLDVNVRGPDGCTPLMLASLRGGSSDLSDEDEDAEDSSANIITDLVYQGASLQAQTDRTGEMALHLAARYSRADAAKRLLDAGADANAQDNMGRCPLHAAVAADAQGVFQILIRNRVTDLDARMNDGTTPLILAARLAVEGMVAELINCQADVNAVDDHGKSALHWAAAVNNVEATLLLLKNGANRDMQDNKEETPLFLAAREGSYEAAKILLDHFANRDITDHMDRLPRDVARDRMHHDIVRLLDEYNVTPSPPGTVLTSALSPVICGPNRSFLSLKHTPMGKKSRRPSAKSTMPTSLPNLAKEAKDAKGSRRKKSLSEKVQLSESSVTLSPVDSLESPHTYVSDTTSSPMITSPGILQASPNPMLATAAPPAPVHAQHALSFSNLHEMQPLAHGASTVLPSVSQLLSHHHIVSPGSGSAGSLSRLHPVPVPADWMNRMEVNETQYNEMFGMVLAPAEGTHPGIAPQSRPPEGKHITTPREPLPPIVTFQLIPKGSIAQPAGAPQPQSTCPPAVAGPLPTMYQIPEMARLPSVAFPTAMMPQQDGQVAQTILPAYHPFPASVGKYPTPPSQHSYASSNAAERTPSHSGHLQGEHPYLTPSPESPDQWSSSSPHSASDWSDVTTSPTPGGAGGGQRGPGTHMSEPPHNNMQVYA
SMILES,composite z-score [1],composite z-score [2],composite z-score [3],composite z-score [4],composite z-score [5],composite z-score [6],composite z-score [7],z-score [8],composite z-score [9],composite z-score [10],composite z-score [11],z-score [12],z-score [13],z-score [14],composite z-score [15],z-score [16],composite z-score [17],composite z-score [18],composite z-score [19],composite z-score [20]
NC(=O)[C@H]1[C@@H]2C(=O)O[C@@H](c3ccccc3)[C@@H](c3ccccc3)N2[C@@H](c2ccc(O)cc2)[C@]12C(=O)Nc1ccccc12,0.339,-1.11,-0.128,-0.171,-1.37,1.81,0.653,-0.977 (inactive),-0.442,-0.137,-0.472,0.446 (inactive),-0.732 (inactive),0.659 (inactive),2.99,0.13 (inactive),-0.139,-1.18,-1.03,-0.356
NCCCCCNC(=O)[C@@H]1C[C@@H]2C(=O)N3CCC[C@H]3C(=O)N2[C@@H]1c1ccc(O)cc1,1.19,0.0642,0.0232,0.42,0.714,0.976,1.1,0.0207 (inactive),1,0.0053,0.61,0.758 (inactive),-0.986 (inactive),1.3 (inactive),1.97,1.05 (inactive),0.512,0.408,0.391,0.171
COc1cc(NN2C(C(O)c3ccccc3)C=CC3C(=O)N(C)C(=O)C32)cc(OC)c1OC (stereo not given),0.0217,0.48,0.0074,0.371,1.34,1.88,1.36,0.359 (inactive),0.4,-0.0672,1.53,0.679 (inactive),0.529 (inactive),0.328 (inactive),2.98,-0.852 (inactive),0.12,0.27,0.832,-0.0581
[N-]=[N+]=NCc1ccccc1C[C@@]1(C(=O)N2CCCCC2)N=C(c2ccc(OCCCO)cc2)O[C@@H]1c1ccccc1CN=[N+]=[N-],0.319,1.42,0.0234,0.144,1.14,0.698,0.901,-3.69 (inactive),0.828,-0.177,1.28,-0.364 (inactive),0.78 (inactive),25.9 (active),2.46,0.76 (inactive),0.154,-0.147,0.278,-0.0833
CC(=O)NCCCC[C@@H]1NC(=O)[C@@H]2C[C@H](C(=O)NCCCCCCN)[C@H](c3cccc(OCCO)c3)N2C1=O,0.501,0.43,-0.0336,0.281,-0.149,1.63,1.08,2.15 (inactive),-0.0064,-0.0296,0.858,0.119 (inactive),-0.646 (inactive),-0.831 (inactive),2.3,-0.314 (inactive),-0.0554,0.271,-0.239,-0.175
C=C(/C(=C/C[C@H](OC(=O)c1ccncc1)c1ccccc1OCCO)c1cnc2ccccc2c1)C(C)C,-0.145,0.763,-0.0316,1.18,1.55,1.01,1.22,-0.0406 (inactive),0.853,-0.112,1.54,-2.36 (inactive),-0.555 (inactive),2.22 (inactive),2.27,-0.0584 (inactive),-0.0632,1.13,1.02,-0.0828
COC(=O)C(CC#Cc1ccc2c(c1)[C@]1(C(=O)N2)[C@H](C(=O)Nc2nc3ccccc3s2)[C@H]2C(=O)O[C@H](c3ccccc3)[C@H](c3ccccc3)N2[C@@H]1c1ccc(OCCO)cc1)C(=O)OC,0.156,0.444,-0.0036,1.05,1.4,1.87,1.24,1.9 (inactive),0.846,-0.137,1.55,-0.442 (inactive),-0.144 (inactive),1.37 (inactive),3.18,2.96 (inactive),0.0973,1.59,1.08,0.0766
C=CCNC(=O)[C@H]1[C@@H]2C(=O)O[C@@H](c3ccccc3)[C@@H](c3ccccc3)N2[C@@H](c2ccc(OCCO)cc2)[C@]12C(=O)N(C(=O)OCCOC)c1ccc(C#Cc3ccc(OC)cc3)cc12,0.0886,0.91,-0.0252,0.713,0.897,0.671,1.12,0.0138 (inactive),0.111,-0.335,1.41,1.2 (inactive),0.927 (inactive),6.91 (inactive),2.47,2.63 (inactive),-0.0154,1.04,1.09,-0.0164
CCOC(=O)C1=C[C@@H](c2ccccc2)N(S(=O)(=O)c2ccc(C)cc2)[C@H]1c1ccccc1,0.119,-0.137,-0.0659,0.21,0.917,0.442,0.296,-0.401 (inactive),0.171,-0.0994,0.712,-1.27 (inactive),0.517 (inactive),0.958 (inactive),0.91,0.6 (inactive),-0.0113,0.0762,0.552,-0.112
O=C1[C@@]23C=C(Br)[C@H](C[C@@H]2COC3)[C@@]12CO2,-0.325,0.422,-0.112,0.38,0.32,0.0504,0.0447,-0.214 (inactive),0.159,-0.268,-0.186,0.108 (inactive),-1.34 (inactive),0.0993 (inactive),-0.498,-1.39 (inactive),-0.124,0.648,0.574,-0.184
